A word on the inhibition: it is the drop in the measured response relative to a control, in per cent. Broadly, the viability is a per cent measure of how many cells are alive, often set against a control.

Each structure is given as a SMILES string. “And” between values parts separate entries of the source, which are not always exact repeats. Identical values can stand only once. The source made the active and inactive calls.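 Rule for the calls, unless noted: active = compounds that lower survival of HCT116 colon cancer cells in the luminescence readout, no numeric limit stated; inactive = the rest.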

These results are taken from PubChem BioAssay.

Assay [1] in a line: Wnt pathway potentiators raising nuclear beta-catenin – imaging, WNT3A-conditioned medium, mouse C2C12, NPC library, primary screen (AID 1117326; in the data active = nuclear beta-catenin stimulation mostly above about 4.2%, no sharp cut-off; inactive = mostly below about 10%). Particulars: stronger effect = higher value.
A short description of assay [2]: stimulators of insulin release from INS-1E, primary screen, cell-based, 5 mM glucose, NPC library (AID 1117329;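 active = compound raises insulin release from rat beta cells at 5 mM glucose, no numeric limit stated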). Particulars: rat INS-1E insulin secretion, at 10 µM, stronger effect = higher value.
Assay [3] in a line: growth inhibition of GSK3B-pretreated HCT116 cells – cell-based, CellTiter-Glo, 0.2 to 20 µM (AID 1117336;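 active = compounds lowering colon cancer cell viability after pretreatment blocking the GSK3B kinase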). The note with it: HCT116 viability after GSK3B inhibitor, at 20 µM, stronger effect = higher value. In general terms: ATP-based viability assays read luminescence as a measure of living cells.
Assay [4] in a line: inhibition of endothelial tube formation, primary screen, imaging, VEGF stimulated, CD31 staining, tube area, NPC library (AID 1117340;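 active = compound that reduces growth-factor-driven endothelial tube area in a mixed cell culture, no cutoff stated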). Particulars: VEGF-stimulated ADSC/ECFC co-culture, at 10 µM, stronger effect = higher value.
Assay [5] is described as follows: GLP1 release stimulators, primary, NCI-H716, NPC library (AID 1117341;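 active = compound raises GLP1 secretion from the human gut endocrine cells, with no numeric limit stated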). Particulars: NCI-H716 cells, at 10 µM, stronger effect = higher value.
Assay [6] in a line: HCT116 colon cancer cell growth inhibition, primary screen, CellTiter-Glo luminescence, NPC library (AID 1117342). The note with it: at 20 µM (top of the series).
The nature of assay [7]: reduced SW480 viability measured with CellTiter-Glo, NPC library, primary (AID 1117343;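 active = compounds that lower viability of the colon cancer cells in the luminescence readout, with no numeric limit stated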). Particulars: CellTiter-Glo luminescence; at 20 µM (top of the series).
Assay [8] can be described thus: NPC library primary testing for decreased DLD-1 cell viability via CellTiter-Glo (AID 1117346;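 active = compounds that lower survival of DLD-1 colon cancer cells in the luminescence readout, no cutoff given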). Particulars: DLD-1 viability, CellTiter-Glo luminescence; at 20 µM (top of the series).
Assay [9] deals with 6-phosphogluconate dehydrogenase, decarboxylating (Homo sapiens) (UniProt P52209). In words: inhibition of human phosphogluconate dehydrogenase – biochemical, recombinant enzyme, NADPH absorbance, primary screen (AID 1159550;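 active = at least 20% inhibition of 6-phosphogluconate dehydrogenase activity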). The note with it: recombinant 6PGD, NADPH absorbance 341 nm; at 10 µM; stronger effect = higher value.
A short description of assay [10]: yeast 75Q aggregation reduction – 75Q-TubU reporter (AID 1593). Particulars: Yeast 75Q polyglutamine aggregation reporter.
Assay [11] can be described thus: blockers of cytochrome c efflux from mitochondria – biochemical, purified mitochondria (AID 1603).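 Note: mouse liver mitochondria challenged with calcium chloride; signal normalized to the plate average as 100%.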 Particulars: stronger effect = lower value.
A short description of assay [12]: polyglutamine aggregate formation blockers (AID 1604). Particulars: polyglutamine-induced protein aggregation inhibition assay; stronger effect = higher value; tested at 2.5 µM.
Assay [13] can be described thus: P. berghei load reduction in hepatocytes – cell-based, HepG2, luciferase luminescence, HepG2 viability, primary screen (AID 624349; in the data active = parasite load remaining mostly below about 12%, no sharp cut-off; inactive = mostly above about 10%;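 note: 100% = mean of DMSO negative control wells on the same plate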). Particulars: P. berghei liver stage in HepG2, luciferase luminescence, concentration not given here; parasite load remaining: stronger effect = lower value; viability: measured here: HepG2 viability without parasites.
Assay [14] is described as follows: EMT-state selective cytotoxicity in co-culture – imaging, PC-3E GFP, TEM4-18 mCherry, primary screen (AID 1345086;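 active = compounds killing one labelled cell type while sparing the other, by normalised counts and ratio limits, not self-fluorescent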;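 for all read-outs here: cells exposed to compound for 72 h before imaging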;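 for red/green cell ratio (normalised): normalised mesenchymal count divided by normalised epithelial count so high means epithelial killing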). The note with it: PC-3E GFP / TEM4-18 mCherry co-culture, imaging cell counts, at 1 µM; for red/green cell ratio (normalised): actives lie on both sides.
The subject of assay [15] is Aerobactin synthetase IucA (Klebsiella pneumoniae hvKP1). In words: IucA enzyme inhibition, primary screen, biochemical, Spectrum library (AID 1346200; call rule not given here;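 note: 100% = wells without compound and 0% = wells lacking enzyme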). Particulars: malachite green pyrophosphate, A620, at 8 µM, stronger effect = lower value.
A short description of assay [16]: viability loss with induced miR-34 in A549 – imaging, A549 dox-inducible miR-34, nuclei and caspase counts, primary screen (AID 1347080;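 active = compounds whose cell count with miR-34 switched on is under 0.7 times the count with it off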). The note with it: A549 miR-34 inducible, Hoechst nuclei count, 48 h.
Assay [17] is described as follows: MELAS cybrid and Rieske KO viability enhancers – cell-based, MELAS cybrids, Rieske KO mouse fibroblasts, CellTiter-Glo, primary screen (AID 1508586;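 active = mean z-score across replicates of 1.96 or higher in either the MELAS or the Rieske mutant cell line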;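 note: z relative to plate mean and SD of compound and empty wells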). The note with it: low glucose.
The target in assay [18] is NAD(+) hydrolase SARM1 (Homo sapiens) (UniProt Q6SZW1). In words: blocking NAD cleavage by SARM1 SAM-TIR – cell lysate, NAD-Glo luminescence (AID 1508614;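 active = compound whose remaining NAD level is above about 45 nM, limit read from the data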;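 note: higher remaining NAD means stronger inhibition of SARM1 NADase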). The note with it: SAM-TIR HEK293T lysate NADase, at 1 µM, stronger effect = higher value.
The target in assay [19] is Mitogen-activated protein kinase 7 (Homo sapiens) (UniProt Q13164). In words: Gal4-ERK5 driven luciferase induction – cell-based, HTS, primary screen (AID 1508626;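 active = luciferase signal above three times the same-plate solvent-only control wells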;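 note: luciferase driven by Gal4-ERK5 fusion binding five Gal4 sites before minimal TATA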). Particulars: HeLa Gal4-ERK5 transactivation, 18 h, at 5 µM, stronger effect = higher value.
Assay [20] can be described thus: galactose survival enhancers in mitochondrial complex I cybrids – cell-based, galactose medium, ATP luminescence, primary screen (AID 1645843;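 active = z-score of at least 1.8 in each of two replicates, scored against plate mean and spread of sample wells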;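 note: positive z means more ATP and so rescue of galactose-driven cybrid death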). Particulars: complex I mutant cybrid cells, 72 h, stronger effect = higher value.
Where [21] appears, read: measured here: epithelial PC-3E GFP cell survival.
Where [22] appears, read: measured here: mesenchymal TEM4-18 mCherry cell survival.
Where [23] appears, read: measured here: relative caspase fold change +Dox/-Dox.
The mark [24] stands for this setting: measured here: total cells with miR-34 induction, stronger effect = lower value.
The mark [25] stands for this setting: measured here: total cells without miR-34 induction.
Setting [26] is: MELAS cybrid survival, CellTiter-Glo 48 h, stronger effect = higher value.
[27] abbreviates: Rieske KO mouse fibroblast survival, CellTiter-Glo 72 h.

Sequence of 6-phosphogluconate dehydrogenase, decarboxylating (Homo sapiens) (P52209 whole entry, looked up): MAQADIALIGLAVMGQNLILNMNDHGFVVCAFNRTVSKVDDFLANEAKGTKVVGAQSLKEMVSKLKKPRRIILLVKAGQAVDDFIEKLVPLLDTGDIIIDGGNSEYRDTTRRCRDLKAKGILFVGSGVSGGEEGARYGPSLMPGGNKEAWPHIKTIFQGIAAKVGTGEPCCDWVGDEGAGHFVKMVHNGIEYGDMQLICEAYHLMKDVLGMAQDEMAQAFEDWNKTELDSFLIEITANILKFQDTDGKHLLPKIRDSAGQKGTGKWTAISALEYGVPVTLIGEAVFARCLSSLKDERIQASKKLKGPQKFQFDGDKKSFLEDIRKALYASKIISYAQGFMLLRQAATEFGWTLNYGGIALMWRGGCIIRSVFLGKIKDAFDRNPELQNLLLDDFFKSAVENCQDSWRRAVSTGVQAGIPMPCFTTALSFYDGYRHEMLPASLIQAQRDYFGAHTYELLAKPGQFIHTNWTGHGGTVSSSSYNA
Sequence of NAD(+) hydrolase SARM1 (Homo sapiens) (Q6SZW1 whole entry, looked up, the tested form may be a part): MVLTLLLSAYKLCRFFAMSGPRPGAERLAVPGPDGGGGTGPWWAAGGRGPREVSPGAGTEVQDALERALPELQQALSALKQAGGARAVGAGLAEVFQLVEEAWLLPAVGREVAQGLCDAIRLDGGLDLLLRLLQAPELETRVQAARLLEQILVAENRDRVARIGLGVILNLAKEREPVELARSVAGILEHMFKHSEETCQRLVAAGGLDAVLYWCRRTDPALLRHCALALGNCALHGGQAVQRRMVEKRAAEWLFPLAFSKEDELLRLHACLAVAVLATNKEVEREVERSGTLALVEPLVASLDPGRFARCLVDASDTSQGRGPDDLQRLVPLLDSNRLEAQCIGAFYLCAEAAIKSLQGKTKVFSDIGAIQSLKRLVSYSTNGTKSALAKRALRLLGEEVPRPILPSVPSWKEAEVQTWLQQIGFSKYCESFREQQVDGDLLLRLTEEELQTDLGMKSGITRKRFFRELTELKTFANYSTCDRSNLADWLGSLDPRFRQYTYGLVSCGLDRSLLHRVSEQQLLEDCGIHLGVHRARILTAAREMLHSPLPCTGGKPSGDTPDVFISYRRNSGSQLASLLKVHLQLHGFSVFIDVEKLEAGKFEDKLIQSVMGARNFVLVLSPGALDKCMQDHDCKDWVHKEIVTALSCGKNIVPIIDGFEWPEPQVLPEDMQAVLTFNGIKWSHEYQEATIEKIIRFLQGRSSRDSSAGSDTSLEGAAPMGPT
Sequence of Mitogen-activated protein kinase 7 (Homo sapiens) (Q13164 whole entry, looked up, the tested form may be a part): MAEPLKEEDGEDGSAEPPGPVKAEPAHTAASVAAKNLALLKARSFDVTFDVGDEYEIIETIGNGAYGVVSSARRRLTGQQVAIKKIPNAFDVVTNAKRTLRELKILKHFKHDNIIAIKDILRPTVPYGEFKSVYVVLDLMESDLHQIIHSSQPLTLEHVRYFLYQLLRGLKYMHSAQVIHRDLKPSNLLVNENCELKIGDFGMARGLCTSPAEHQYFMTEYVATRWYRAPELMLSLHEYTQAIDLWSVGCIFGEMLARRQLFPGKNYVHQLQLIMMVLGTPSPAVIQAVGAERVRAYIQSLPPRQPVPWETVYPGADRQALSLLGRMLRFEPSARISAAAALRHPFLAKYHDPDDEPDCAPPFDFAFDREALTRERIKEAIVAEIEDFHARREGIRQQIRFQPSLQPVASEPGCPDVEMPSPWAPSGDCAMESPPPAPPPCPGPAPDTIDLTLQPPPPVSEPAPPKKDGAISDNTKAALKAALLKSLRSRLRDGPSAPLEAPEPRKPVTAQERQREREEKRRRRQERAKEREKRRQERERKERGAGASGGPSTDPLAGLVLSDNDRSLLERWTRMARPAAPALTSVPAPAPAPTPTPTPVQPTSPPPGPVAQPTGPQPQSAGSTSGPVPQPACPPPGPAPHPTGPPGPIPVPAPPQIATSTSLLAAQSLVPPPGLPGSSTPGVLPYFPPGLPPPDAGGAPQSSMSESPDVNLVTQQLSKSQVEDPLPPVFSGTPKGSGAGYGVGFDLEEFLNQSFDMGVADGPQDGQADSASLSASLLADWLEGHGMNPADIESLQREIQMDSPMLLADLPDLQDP

For the compound `CCOC(=O)NC(O)C(Cl)(Cl)Cl` (configuration not stated), the nuclear beta-catenin stimulation in assay [1] (at 10 µM) is -0.2% (inactive); in assay [1] (stimulation, at 2 µM), 2.2%. Besides, the insulin secretion stimulation in assay [2] was 0.3% (inactive). For the same compound, the viability decrease in assay [3] is -4.2% (inactive). Besides, the tube area decrease in assay [4] was -20.4% (inactive). The GLP1 secretion stimulation in [5] is 0.8% (inactive). For the same compound, the inhibition of viability in assay [6] is -2.5% (inactive). Also, the viability decrease (inhibition) was 16.2% (inactive) in assay [7] and 4.55% (inactive) in assay [8].

With `CCCC1CCCCN1` (configuration not stated), the nuclear beta-catenin stimulation in [1] (at 10 µM) is 0.5% (inactive); in [1] (stimulation, at 2 µM) it was 0.1%. Moreover, the insulin secretion stimulation in assay [2] is -0.9% (inactive). Further, the viability decrease in [3] was -0.7% (inactive). Besides, the tube area decrease in assay [4] was 2.4% (inactive). Besides, in assay [5], the GLP1 secretion stimulation was 0% (inactive). In addition, in assay [6], the inhibition of viability was -0.2% (inactive). Besides, the viability decrease (inhibition) in assay [7] was 8% (inactive); in assay [8], -1.85% (inactive). Moreover, the inhibition in [9] was 18.6% (inactive).

`CC(CCc1ccccc1)NC(C)C(O)c1ccc(O)cc1` (configuration not stated) gave a score in assay [10] of 1.53. Further, in assay [11], the cytochrome c release ratio was 0.84. The compound also yielded an inhibition of aggregation in [12] of 63.6%. The parasite load remaining in assay [13] was 75.2% (inactive) and 69.3% (inactive). Moreover, the viability in assay [13] is 72.4% and 90.8%. For the same compound, the nuclear beta-catenin stimulation is -0.2% (inactive) in assay [1] (at 10 µM) and -0.9% in assay [1] (stimulation, at 2 µM). The insulin secretion stimulation in assay [2] is 43.4% (active). In addition, the viability decrease in assay [3] is -3.7% (inactive). The tube area decrease in [4] was 16.8% (inactive). In addition, the GLP1 secretion stimulation in [5] is -0.5% (inactive). For the same compound, the inhibition of viability in [6] was 16.9% (inactive). Further, the viability decrease (inhibition) in [7] was 24.3% (inactive); in [8] it was -7.8% (inactive). Further, the inhibition in assay [9] was 14.2% (inactive). Moreover, the red/green cell ratio (normalised) in [14] is 1.03 (inactive). The normalised cell number in assay [14] (setting [21]) was 1.2; in assay [14] (setting [22]) it was 1.24. Also, in assay [15], the activity remaining is 82.9% (inactive). Moreover, the fold change is 1.06 (inactive) and 0.798 (inactive) in assay [16] (stronger effect = lower value); 0.901 and 0.92 in assay [16] (setting [23]). Besides, the cell count in assay [16] (setting [24]) is 10600 and 10000; in [16] (setting [25]), 10000 and 12600. The z-score in assay [17] (setting [26]) was 0.615 (inactive); in assay [17] (setting [27]), -0.62; in [20], -0.555 (inactive). The remaining NAD in [18] was 10 nM (inactive). Besides, the luciferase signal in assay [19] was 40 AU (inactive).

As to `CN(C)[C@@H]1C(=O)C(C(N)=O)=C(O)[C@@]2(O)C(=O)C3=C(O)c4c(O)cccc4[C@@](C)(O)[C@H]3[C@H](O)[C@@H]12`, the score in assay [10] stood at 0.9. The cytochrome c release ratio in assay [11] worked out at 0.99. The inhibition of aggregation in assay [12] was 39.4%. In addition, the nuclear beta-catenin stimulation in assay [1] (at 10 µM) was -2.3% (inactive); in assay [1] (stimulation, at 2 µM), 0.1%. Further, the insulin secretion stimulation in [2] was 1.4% (inactive). For the same compound, in assay [3], the viability decrease was 38.4% (inactive). Also, the tube area decrease in [4] is 11.7% (inactive). Further, in assay [5], the GLP1 secretion stimulation was -2.9% (inactive). Also, the inhibition of viability in [6] is 31.6% (inactive). For the same compound, the viability decrease (inhibition) in assay [7] was 62.8% (active); in assay [8], 14.3% (inactive). In addition, in [9], the inhibition was -7.39% (inactive). Besides, in [14], the red/green cell ratio (normalised) is 0.97 (inactive). Also, the normalised cell number in assay [14] (setting [21]) was found to be 1.02; in assay [14] (setting [22]), 0.99. The activity remaining in [15] is 109% (inactive). Moreover, the fold change is 0.977 (inactive) and 0.919 (inactive) and 0.901 (inactive) in assay [16] (stronger effect = lower value); 0.839 and 0.936 and 1.89 in assay [16] (setting [23]). In addition, the cell count in assay [16] (setting [24]) is 8720 and 8430 and 10800; in assay [16] (setting [25]), 8930 and 9170 and 12000. In addition, the z-score in assay [17] (setting [26]) is -3.76 (inactive); in assay [17] (setting [27]) it was -2.32; in assay [20], -1.4 (inactive). Also, the remaining NAD in assay [18] is 10 nM (inactive). Moreover, the luciferase signal in assay [19] was 92 AU (inactive).

As for `ClCCCN1CCN(c2cccc(Cl)c2)CC1`, the nuclear beta-catenin stimulation is -0.9% (inactive) in assay [1] (at 10 µM) and -2.6% in assay [1] (stimulation, at 2 µM). Moreover, the insulin secretion stimulation in assay [2] is 1.1% (inactive). The viability decrease in assay [3] is 15% (inactive). In [4], the tube area decrease was -11.1% (inactive). Further, in [5], the GLP1 secretion stimulation is 1.5% (inactive). The inhibition of viability in [6] is 42.8% (inactive). Also, the figures for the viability decrease (inhibition) in assay [7] and in assay [8] were 26.2% (inactive) and 50.1% (active), respectively.
